# According to the supplement of paper PMC12632987:
# Over roughly 2,300 sequences, “median log2 fold change of GCK-ALFA target abundance (FLAG IP / Myc IP barcode read proportion)” has its median near 0.095; the lowest 2% begin near -0.47. This is one part of a sample in which the lowest values are shown more often than they occur.
# B1: LC3A_free_0_2116 (protein)
# chain: KKTVVEVLVILDESTTEEEAKKAYEELKKKAEEIAKKYGWEVKVELSKSDGSWIITVTLTSDSTDIDKALEIARELSDAAEEIAKELGLDATIYESVYLE
# B2: LC3A_28_1087 (protein)
# chain: SELEEQLKKALEEAKKAKEEGKEVTLEITVPDTATEEDIELVKETLKEIAEIAKELPSLSVVINLTGKNAQAKATELSAHAEELEKEVPNLTVIIALDED
# B3: LC3A_3_1520 (protein)
# chain: MEEIEKEIIKLLKEAGASEETIEKAKELLKLLRERGYLNAMKTLLEELKELKDAPVETIEAFVKDVLELVKTEDLSEEELSKRIKELATIAKNDAEIEEL
# B4: LC3A_6_2066 (protein)
# chain: KLYKITIDILLKSEKPEEALKVAKEIAEEIRKFAEEINKEYNGAVKKLEIKIEEIDGEVFLTIEIVAEEKAVNEIIDKVDEIVEENKEYVAASMISVEEL
# B5: LC3A_28_724 (protein)
# chain: NRLEASIAAALARARALAAAGESDVIEITIPGDATEEDIERVIEALEEIAAITADLPRTDIVINVEGGVKQEHIDRLADAAEAIEARYPNVTVIIALDEE
# B6: LC3A_55_2007 (protein)
# chain: MEVFIFITENAETGEILALEVEVDSDPERLLEALRAAGEELAAELFRLANGRRLDEEEMAEIKARYSPEEVRAAVEALIAVLESLPDVKVSVLIELEEEE
# B7: LC3A_13_341 (protein)
# chain: TVTLEVETAEELRERGFAALAAHPGETIRITVTVRDEEEAEAIAEVLAELVRAAAEAGSDLEITIRGPRDLVLYVALEVGSEAYEHIDKVTVTITEEVVE
# B8: LC3A_147_449 (protein)
# chain: MLYEITVDALFKNDPALAEEVAEQLKAIAEKHGGEVEVEFEEEQVSPTTTEYFLNVTITFEDKAKAQAAETEIAALLDETAAKHPDKFLGAILSFEEVEP
# B9: LC3A_3_1611 (protein)
# chain: MEELIERELERLREAGFSPEVLEEARKVLEALAEKGYRRAIEKLTEELLKLKDVDPELVIEALREILRIVTEEDLSEEEVIEEIEREFRVVRLESEIIEL
# B10: LC3A_free_8_2519 (protein)
# chain: KSKAFAQRVVAILEELEKEIVKLLKEKGASRLDILEAELLIGSIIAEVISLQDKSPEEIIKAVKEGLKELVEELEKYKEEVKKLAEEALKKIEAAKKELE
# B11: LC3A_3_1395 (protein)
# chain: FEEIRKETIEYLKKAGKSEEVIKAAEEALELLEKRGYLEAAKTFLEELKKMKDVSDELLLWFLNEVINYLKTNDDDEETVIKKIKEFATIVKNESEIEEL
# B12: LC3A_147_483 (protein)
# chain: MRIDIDALIKGEETVEEFIERLEEKKEELEEEGVEVELEIEVEEVEEGVYYLKVTVTIKAETKEKEKEAADKIIDTIEEFEEENKDKVLGVLISVEEIEE
# B13: LC3A_28_1260 (protein)
# chain: SELEKNIEAAIAEVKEAVAKGEEAVVTIKVPAGITEEEVEKVIETMEKIAELGKSLPSVTIIVDVEKGVKQEHIDKLVDKGEELEKKYPNLTVIFALEEE
# B14: LC3A_45_1982 (protein)
# chain: MWEATIDLLVPRELAEEAYAILKEAGAELVARHGDDLKVDWDALDASYEASRDEEEVYLRLNIYHPDKQVALDSAVEIVDRLEERLGRKVAAIISVKEVP
# B15: LC3A_23_600 (protein)
# chain: MVTVEADHVVKNDPELAEEKTKKLLEEIKKILEKNKDYIKDYKIEVEFYTDEDGNTVVRITVTVKVKDDPEKAQEIANELISAFDEILPDAVIAYDVEED
# B16: LC3A_28_836 (protein)
# chain: SFAEEEIKKAKKALEKAKETKEDVVVEVVIKSTMTPEEAQYIMDELEKEVSKLPKDVKVSIVFLAEEPVDPEVLQTIADGGDEIEEKYPNVTVIIALPEE
# B17: LC3A_28_985 (protein)
# chain: SAMEERLAAALAEAKAAAAAGEATVITIEVPSTATEEDIEKAVAALKEIGEILKGVKGSAIVVDLESGVPEEHIRKLADAGEEVEKANPDVSVIFALDED
# B18: LC3A_141_362 (protein)
# chain: AVKKKTYTYTATTYDEALKVAEEIGKEIKKFMEETGAEEVKVTVTITSYNEKTGEVTTETDTYTVTKENLDLFIEGLEIDLLSAFDKGADKIVVKVTIET
# B19: LC3A_28_758 (protein)
# chain: MDVAEIVAAAIAEAKAAAAAGEEAVIRIRVPAGATQEDIDKVIAGLEEIAEIRKDMKSTSIVIDIEAGVSQENIDKLIDAGEAIEKKYPNITVIFALDED
# B20: LC3A_59_2012 (protein)
# chain: REEVREWVEKIYEAYDDVEKFYELVKKAYEELKKKYSDEELLKLVKEEVERLIKEGKDPRKMKAIYESFKAVIEIKDEEKQKEEIRLIILESEIEEIDEE
# B21: LC3A_3_1808 (protein)
# chain: MEERLEEVIKLLKEAGHSEETIKAFLEAAEALKEKGYEEALETLLELARELVDLPSELLLEMFEDVLELVETSDDSEEEITERIREIASTYRHEAEIEEL
# B22: LC3A_132_320 (protein)
# chain: MEEKARRIREEILRLIEEAEENIDDLEKVEELVEEIRELARRAEEELTPEQVAEIFEEAAEKADEVSLKADEEGKEDVALLMDGLSVELAALSIRAEEKI
# B23: LC3A_free_2_2172 (protein)
# chain: MKYRVIIDALGKPEGIAKLVKTLVDLGIEVEVTTEDGTKMTATKETVEEVVKYLLSKKEEIYVELEAVTDKEKADKALDELEKVAEETGISYIVSIEELE
# B24: LC3A_28_689 (protein)
# chain: NYIEELKKKAEEILEEAAAKGEEAYIEIDFERPITPEEVEEIMDKLEEYIKKYKLKKVNIVINILSENQSQETIDTIMDKAEELEKRIPNVTVIIALPEN
# B25: LC3A_3_1500 (protein)
# chain: LEEAVERLLEALREAGVSEADIAEARELLEKAREYLTEESIEAITETVRRLAHLPPRLVAAAVLTLLETILEKKLNDEEVKEKAELLAETAESFAESDER
# B26: LC3A_28_698 (protein)
# chain: SRVDEDIERARKIAEEAIAKGEDALIELTIRPDTTAEDVDRILATIRELAEKMSKTGKLYVVVDVESGVDQANIDRIADELDKLMEEIPNLTAVIALDED
# B27: LC3A_141_369 (protein)
# chain: KTVTLKLELKNSSLDEVIEKMEELEEEVLKAYEELGGGKVKVTVTLTFKNSKTGETTVIKEEFEADKEELEMLLEGVLIEAASYRLTENADITVTVTLEA
# B28: LC3A_28_725 (protein)
# chain: NELEESIEKALKKAKELAEKGKSDVIEITIPGNATQEDIEKVIKALEEIAEIVKDLESVSIVIDVEGGVKQEHIDKLADKAEEIEKKYPNVTVIIALDED
# B29: LC3A_free_0_2099 (protein)
# chain: MTTVVEVLGIIDNENDKEAAEAIAEELKKLGKKLSEEKGWKVTVELKKVNGSYVITVTIEGKGMSIEEGLEIADEIADKIERLAKEHGVEVTIYTSVYEE
# B30: LC3A_28_943 (protein)
# chain: MSIEEDIEAALKEAKEAKKKGEPAVITITVKGTATQEEVDAVIKTIKEIAELLKDIKGSAIIVDIEAGVAQEHVDALMDTLDEIEKKYPNINAIAALDED
# B31: LC3A_28_944 (protein)
# chain: MTIEEEIEKALKEAKEAKAKKEPAVITITVKGDATEEEIEKVIETIKEIAELLKDIKGSAIIVDVEKGVKEEHINKLLDTLDEIEKKYPNISAIMALDED
# B32: LC3A_3_1778 (protein)
# chain: ADELIEELLEALREAGKSEETIEAAREVAERLRERGFDEALETFVREMRRLLDVPDDILLDMLEEVLELLETEDLSEEEVIERIEELARLARAEAEIEEL
# B33: LC3A_132_256 (protein)
# chain: SEELYERFLEEAKELIDKIVDALKAGKDPSPYIKELDELAEEAAEKLSLEELERLVEEAEEYAEERFAERLDPNDPEARRALDIVEMILDSALIEAELRA
# B34: LC3A_132_258 (protein)
# chain: SEEKKEEFLEKFKELIDKIVEALQAGQDPSPYLKELDELAEEAAEELSLEELEELVEEAEKYARERFAERLDPNDPEARRTLLIVEMILDSALIESELRA
# B35: LC3A_28_714 (protein)
# chain: SPLEESIKKALEEAKEAAKKGEEAVIEIKVEGEITEEETEKVQKAIEEIAEITKDLKSTTIIVDVDGKVPQEHINKILDKGEEVEKKYPNVTVIFALDEN
# B36: LC3A_free_0_2103 (protein)
# chain: SVTVVEVVAISKEKWSEEKAKKLKEAAEKLAKELEEKYGMETEVKLEEIDGRQVLTIKAKKEGMSIDEGLEIADYIADHLEEKAKELGVEVEIYESVYEE
# B37: LC3A_3_1781 (protein)
# chain: AEARIAELLAALEAAGASPETIAAVRAAAEALRARGYEEALATFVEEMRRLLGLPDEIRLAFAQEVLRLIEENDLSEEELTEEIRRLARLARLEAEIEEL
# B38: LC3A_free_8_2489 (protein)
# chain: KSQELANLASDLLDELEEEVEKKAKELGASELDILDLSLLIGSTIAEAYSLSDESPEKIIEAVREGLEELIERAKEISEELAKKVKELSEKILKELEEKA
# B39: LC3A_3_1366 (protein)
# chain: MEEKIEELLEYLKKEGKSEETLEAVRKTLEALIEKGYEEAAETFIELMKKLSHLPDELLLDFAKEVLEKVENEDLSEEELIEFIKEEAKIAENEAEIIEL
# B40: LC3A_28_772 (protein)
# chain: MDIKENAAKAIAEAKAAAAAGEEAVIEIKVPDGATEEDIEIVIKALEEIAEITKDMKSISVVIDVDGGVKQEHLDKLAKAAEEIEEKYPNVTVIIALDEN
# B41: LC3A_free_39_2201 (protein)
# chain: SEEEFEKYKEELLKLAEKEGEEALKEAKELLKEIEGNVNLAKTVLEEVKRAVEEGADVLELLKELLKLVKELKKEGKSEEEIIKEMKAKADVIINLIPID
# B42: LC3A_28_1312 (protein)
# chain: SKLKKQFEEAIKEVEAAAAAGEPVVVTIDITAEEAEKELEEILKLLEELAKVASKAPGATIIIDVDEDVKPENLKKIAEKAEELEKKYPNVTVIIAIEDK
# B43: LC3A_127_171 (protein)
# chain: ELEELLEEALEVAEELSELLEEEDYDFEEIEELTRELLELAKKILELDPRAEDALETAEEMLELLEEMKEADEAEQKELKEHLLMLTEGLIIELLGLQLK
# B44: LC3A_free_39_2287 (protein)
# chain: SEEELEEAVERLEELLEEIEGVSEEEKEIILEAARESLEMAKAILEALEELRRLGGDVAEAAREIAALIRELRAAGASLEERTAAVIEKARDLVNLIPID
# B45: LC3A_132_291 (protein)
# chain: QQEKAEELKKEIKEIVEEMKENIDDEEKVRKLLEELEKLMKRAEKELSPELLAEVFEELSELLEELSEEFDEAGKEDLALEADSLAIEAASLALRAKEKI
# B46: LC3A_127_206 (protein)
# chain: KEKELLKKAEKLAEKAEEAVDKIPKEGEKAREEAIKLLEELAKLLKQIPSLKEALEDTEQAIKLLKETAKLSPAEREETIEQISQIISGILIEIESELLK
# B47: LC3A_free_46_2354 (protein)
# chain: VEAKIEVDLLHEDEEVLKKAVEAIKEAAKKIAKKYGLKVEIKEKIEKLPDGSYFAEIEITLKGEDKETLEKAVNELINEIDEIAKKYDVAAIISYEIIEK
# Molecular target: MAP1LC3A, Q9H492
# Assay: median log2 fold change of GCK-ALFA target abundance (FLAG IP / Myc IP barcode read proportion) (log2 ratio); each designed protein is fused to an ALFA-tag nanobody in HEK293 cells to bring the named protein to FLAG-tagged glucokinase (GCK); Myc marks an untargeted standard; higher = target protein stabilised (more abundant)
# Details: target protein: 3xFLAG-MCP-GCK-ALFA reporter; HEK293 landing pad (RPLP)
# Method in brief: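 Sequencing of reverse-transcribed, amplified circular RNA barcodes from anti-FLAG and anti-Myc immunoprecipitates provided the readout for an ALFA-nanobody-fused binder library recombined into HEK293 landing-pad cells. Those cells were induced with 2 μg mL^−1 doxycycline, transfected with a plasmid expressing a FLAG-tagged target and a Myc-tagged standard, and lysed after 48 h. Target abundance is the per-binder median log2 ratio of FLAG to Myc barcode read proportions. Only barcodes at a proportion of ≥10^−7 in both replicates and binders with ≥3 barcodes per replicate were kept, with a 10^−6 pseudocount added before the two replicates were pooled.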
row,Binder,median log2 fold change
1,B1,-0.122
2,B2,0.251
3,B3,0.547
4,B4,-0.173
5,B5,0.154
6,B6,0.119
7,B7,0.0625
8,B8,-0.603
9,B9,0.132
10,B10,-0.243
11,B11,0.436
12,B12,-0.904
13,B13,-0.13
14,B14,0.0214
15,B15,-0.566
16,B16,0.111
17,B17,-0.274
18,B18,-0.96
19,B19,0.124
20,B20,0.156
21,B21,0.0777
22,B22,0.104
23,B23,-8.53e-05
24,B24,-0.0908

row,Binder,median log2 fold change
1,B25,0.0772
2,B26,-0.304
3,B27,-0.618
4,B28,0.164
5,B29,-0.379
6,B30,-0.355
7,B31,-0.897
8,B32,-0.0575
9,B33,-0.217
10,B34,-0.582
11,B35,0.219
12,B36,0.15
13,B37,0.24
14,B38,0.0352
15,B39,0.0931
16,B40,0.202
17,B41,0.451
18,B42,-0.0764
19,B43,-0.77
20,B44,0.257
21,B45,-0.27
22,B46,0.148
23,B47,-1.38e-07
